Drawing on PubChem BioAssay (NCI), this text covers growth for 40 molecules.

This is part of a sample that, as a whole, favours compounds with a hit. Of some 83,000 tested, about 20% had one in any assay.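 For each line, cells grew in 96-well plates with the test compound present at a single concentration for 48 hours.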 Calls of active or inactive are those of the source. How the source made its calls: active means growth percent below 10; inactive means the rest.

The assay deals with MDA-MB-468 breast. As to the kind of experiment: NCI-60 one-dose screen, 48 h (100 = growth as untreated, 0 = no growth, -100 = all killed). To be noted: 10 µM unless noted.
Regarding `Cc1[nH]c(C2CC(c3ccc(C(F)(F)F)c(F)c3)=NN2c2ccccc2)c(C)c1C(=O)NCC(F)(F)F` (stereo not given), the growth was 86.5% (inactive). Next, `COc1ccc(-c2c(N)noc2-c2cc(OC)c3c(c2)OCCO3)cc1`: -1.87% (active); `Cc1nc2cnc(N)c(C#Cc3cncc(C(=O)Nc4ccc(Cl)c(C(F)(F)F)c4)c3)c2nc1C`: 72.6% (inactive); `COc1ccc(-c2cncn2-c2ccc(-c3nc4cc(OC)c(OC)c(OC)c4s3)cc2)cc1N`: 78.4% (inactive). For the molecule `CC(=O)OC(c1ccccc1)C1CCOC1=O` (stereo not given), the growth is 80.8% (inactive). With `O=C(N/N=C\c1cc(Br)cc(Br)c1O)N/N=C/c1cc(Br)cc(Br)c1O` the figure was 57.7% (inactive); with `COc1cc(C(=O)c2cnc(-c3ccc4cc[nH]c4c3)[nH]2)cc(OC)c1OC`, -23.2% (active). Next, `CS(=O)(=O)c1ccc(C(=O)N/N=C/c2ccc3c(c2)OCO3)cc1`: 109% (inactive); `Clc1ccc2c(c1)-c1ccccc1C1=NCCN12`: 7.52% (active). Next, `O=S(=O)(NCCCNc1nccc(-c2c(-c3ccccc3)nc3sccn23)n1)c1ccc(F)cc1`: 35.5% (inactive).

For the molecule `Cc1ccc(C(=O)NCCNc2nccc(-c3c(-c4cccc(F)c4)nc4sccn34)n2)cc1`, the growth is 38.7% (inactive).

As to `COc1ccc2c(c1)[nH]c(=O)c1c3cc(OC)c(OC)cc3cn21`, the growth was 11.4% (inactive). Consider `CC(O)Cc1c[nH]c(=O)[nH]c1=O` (stereo not given), for which the growth was 121% (inactive). With `NC(=S)N/N=C(\c1ccc(Cl)cc1)C1CC1` the figure was 18.5% (inactive).

As to `CC(C)CCOC(=O)c1ccccc1`, the growth is 115% (inactive). For `COc1ccc(-c2nnc(SCC(=O)Nc3ccc(C(=O)/C=C/c4ccc(OC)c(OC)c4)cc3)o2)cc1`, the growth was 88.7% (inactive). As for `Ic1cccs1`, the growth is 103% (inactive).

`CC(O)(CO)c1ccccc1` (stereo not given): the growth was 99.6% (inactive).

Take `C1=C2CCCC3=Cc4ccccc4OC23Oc2ccccc21`: the growth was 25.5% (inactive). Next, `Cc1ccc(Nc2nc(N)nc(CSCC(=O)NN)n2)cc1`: 95.7% (inactive). Take `CSc1nn2c(-c3cc4cc(Br)ccc4oc3=O)ccnc2c1C#N`: the growth was 109% (inactive). In the case of `CCOC(=O)c1c2c(n3ccc(NC(=O)CCN4CCCCC4)cc13)C(=O)c1ncccc1C2=O`, the growth was 83.1% (inactive). For `O=C1C(Cl)=C(Oc2ccccc2)C(=O)c2ccccc21`, the growth is 13% (inactive). Take `O=C1/C(=C\c2cccnc2)SC(=S)N1CCc1ccc(O)cc1`: the growth was 35.2% (inactive).

Consider `NC1=NC(c2ccccc2)N=C(Nc2ccccc2)N1` (stereo not given), for which the growth was 9.95% (active). With `Cn1ncc2c(Nc3ccccc3Cl)nc(Cl)nc21` the figure was 97.1% (inactive); with `O=C1C2C(C(=O)N1CC[Se][Se]CCN1C(=O)C3C(C1=O)[C@H]1C=C[C@@H]3C1)[C@H]1C=C[C@@H]2C1` (stereo not given in full), -12.6% (active). On to `CCC[C@H](N[C@@H](C)C(=O)N1[C@H](C(=O)O)C[C@@H]2CCCC[C@@H]21)C(=O)OCC`, for which the growth is 101% (inactive). `O=C(O)CSCC(=O)Nc1cc(C(F)(F)F)ccc1Cl`: the growth was 105% (inactive). As to `COC(=O)c1ccc2c(c1)[n+](=O)c(C(C)=O)c(C(F)(F)F)n2[O-]`, the growth is -83.7% (active). For the molecule `CCN(CC)Cc1cc(Nc2ccnc3ccc(OC)cc23)ccc1O`, the growth was -3.96% (active). With `ClCCOCCOc1ccc(C2CCCCC2)cc1` the figure was 91.2% (inactive). With `COc1ccc(/C=C2\CCCC3=C2N=C2SC(C)=CN2C3c2ccc(OC)cc2)cc1` (stereo not given) the figure was 85.1% (inactive); with `CCCCCCN(CCCCCC)c1ccc(/C=C2/SC(=O)N(c3nc(N4CCCC4)nc(N4CCCC4)n3)C2=O)c(C)c1`, 59% (inactive). Next, `CCc1ccc2nc(NC(=O)Cc3csc(NC(=O)c4ccco4)n3)sc2c1`: -54.2% (active); `C=CCc1c(O)c(C(=O)/C=C/c2ccccc2)c(OC)c2ccoc12`: 6.58% (active); `CCCCCC/C=C\CCCCCCCCCc1cc(O)cc(OC)c1O`: -54.1% (active). On to `CCN(CC)CCN(CCN(CC)CC)c1ccccc1`, for which the growth is 92% (inactive). With `COC(=O)c1c(C(=O)OC)c2ccc3c4ncccc4ccc3n2c1C(=O)c1ccc(C)cc1` the figure was 79.1% (inactive); with `CC1(C)CCC(S(=O)(=O)c2ccc3c(c2)/C(=N\O)c2cc(S(=O)(=O)N4CCC(O)(c5cccc(C(F)(F)F)c5)CC4)ccc2-3)CC1`, -78.4% (active).
